# Data published in PubChem BioAssay (EPA / NIEHS).
# Results filed as inconclusive are left out. The source made the active and inactive calls. The calls were made as follows: active = hit-call score of the fitted dose curve at least 0.9, where 1 is the maximum; inconclusive = response in the unintended direction; inactive = score below 0.9.
# Key:
# [1] = biological target: human Endothelin Receptor Type B (ETB), EDNRB (gene 1910) (UniProt P24530); assay: NVS_GPCR_hETB: NovaScreen (NVS) G Protein-Coupled Receptor Assay for human Endothelin Receptor Type B (ETB) (AID 2283267)
# How it was run: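 Filter-based scintillation readout of radioligand displacement, 4 h, using membranes from human astrocytoma cells. Actives from a 25 uM duplicate screen were retested in concentration-response (top 50 uM) relative to DMSO baseline.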
# [2] = biological target: human Leukotriene B4 Receptor 1 (LTB4-BLT1), LTB4R (gene 1241) (UniProt Q15722); assay: NVS_GPCR_hLTB4_BLT1: NovaScreen (NVS) G Protein-Coupled Receptor Assay for human Leukotriene B4 Receptor 1 (LTB4-BLT1) (AID 2283271)
# How it was run: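 Cell-free human neutrophil receptor preparation, 1 h exposure, radioligand binding read by filter scintillation counting. Single 25 uM duplicate screen, then concentration series topping at 50 uM; binding loss scored against DMSO baseline.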
# [3] = biological target: human Adenosine A1 Receptor (AdoRA1), ADORA1 (gene 134) (UniProt P30542); assay: NVS_GPCR_hAdoRA1: NovaScreen (NVS) G Protein-Coupled Receptor Assay for human Adenosine A1 Receptor (AdoRA1) (AID 2283254)
# How it was run: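 Hum. cortical membranes + radioligand, cmpd 1 h; filtration, scintillation count. Readout = decrease vs DMSO. Primary 25 uM dup; hits → conc. series.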
# [4] = biological target: human Adenosine A2a Receptor (AdoRA2a), ADORA2A (gene 135) (UniProt P29274); assay: NVS_GPCR_hAdoRA2a: NovaScreen (NVS) G Protein-Coupled Receptor Assay for human Adenosine A2a Receptor (AdoRA2a) (AID 2283256)
# Chain of human Adenosine A2a Receptor (AdoRA2a), ADORA2A (gene 135) (P29274 whole entry, looked up): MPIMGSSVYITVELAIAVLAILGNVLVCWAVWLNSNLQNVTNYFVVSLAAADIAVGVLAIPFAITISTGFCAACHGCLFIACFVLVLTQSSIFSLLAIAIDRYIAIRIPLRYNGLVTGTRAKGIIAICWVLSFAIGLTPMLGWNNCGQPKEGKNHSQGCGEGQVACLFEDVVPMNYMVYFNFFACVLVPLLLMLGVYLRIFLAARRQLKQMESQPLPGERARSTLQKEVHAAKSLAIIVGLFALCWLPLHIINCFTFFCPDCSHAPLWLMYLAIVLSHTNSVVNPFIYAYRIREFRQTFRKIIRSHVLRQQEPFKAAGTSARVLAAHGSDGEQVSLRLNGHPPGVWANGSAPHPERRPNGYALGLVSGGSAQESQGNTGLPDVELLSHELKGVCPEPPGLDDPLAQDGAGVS
# How it was run: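 HEK293-derived receptor preparation, radioligand displacement, 1.5 h, filtration + scintillation read. Loss of bound signal scored vs DMSO. Single-point 25 uM in duplicate first, then concentration-response for actives.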
# [5] = biological target: Beta-2 adrenergic receptor (Homo sapiens) (UniProt P07550); assay: NVS_GPCR_hAdrb2: NovaScreen (NVS) G Protein-Coupled Receptor Assay for human Adrenergic, Beta 2 Receptor (Adrb2) (AID 2283261)
# Chain of Beta-2 adrenergic receptor (Homo sapiens) (P07550 whole entry, looked up): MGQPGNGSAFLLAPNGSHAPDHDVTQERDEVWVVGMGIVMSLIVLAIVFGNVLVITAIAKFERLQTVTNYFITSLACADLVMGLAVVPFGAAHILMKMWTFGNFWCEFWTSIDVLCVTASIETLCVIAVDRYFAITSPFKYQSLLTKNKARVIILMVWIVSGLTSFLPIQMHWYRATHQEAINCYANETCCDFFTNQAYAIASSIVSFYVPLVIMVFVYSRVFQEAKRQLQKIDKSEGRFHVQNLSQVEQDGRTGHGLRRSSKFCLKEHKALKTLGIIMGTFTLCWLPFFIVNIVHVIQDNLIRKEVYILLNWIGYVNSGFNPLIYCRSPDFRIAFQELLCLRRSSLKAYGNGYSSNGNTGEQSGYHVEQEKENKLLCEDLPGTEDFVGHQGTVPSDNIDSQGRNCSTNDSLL
# How it was run: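 Compounds screened in duplicate at 25 uM, then actives in concentration series. Human beta-2 receptor from CHO material, cell-free; radioligand displacement after 1 h measured by filtration and scintillation against DMSO baseline.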
# [6] = biological target: D(1A) dopamine receptor (Homo sapiens) (UniProt P21728); assay: NVS_GPCR_hDRD1: NovaScreen (NVS) G Protein-Coupled Receptor Assay for human Dopamine Receptor D1 (DRD1) (AID 2283269)
# Chain of D(1A) dopamine receptor (Homo sapiens) (P21728 whole entry, looked up): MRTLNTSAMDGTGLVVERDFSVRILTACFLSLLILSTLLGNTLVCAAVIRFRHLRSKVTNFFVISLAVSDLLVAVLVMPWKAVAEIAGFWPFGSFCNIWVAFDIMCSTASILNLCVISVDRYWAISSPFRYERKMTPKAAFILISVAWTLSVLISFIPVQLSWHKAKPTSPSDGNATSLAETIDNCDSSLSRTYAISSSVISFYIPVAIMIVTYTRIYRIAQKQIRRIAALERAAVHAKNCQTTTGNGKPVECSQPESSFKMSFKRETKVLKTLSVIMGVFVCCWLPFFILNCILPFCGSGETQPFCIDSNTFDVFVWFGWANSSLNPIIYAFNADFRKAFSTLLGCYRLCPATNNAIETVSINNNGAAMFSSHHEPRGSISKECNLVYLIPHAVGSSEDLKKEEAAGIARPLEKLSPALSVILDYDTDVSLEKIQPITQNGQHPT
# How it was run: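 HEK293-derived receptor preparation; radioligand competitive displacement; 1 h; filtration + scintillation counting. DMSO = negative control/baseline. Primary: 25 uM, duplicate; secondary: concentration–response for actives.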
# [7] = biological target: guinea pig Opioid, Kappa 1 Receptor (OpiateK), OPRK1 (gene 100135587) (UniProt P41144); assay: NVS_GPCR_gOpiateK: NovaScreen (NVS) G Protein-Coupled Receptor Assay for guinea pig Opioid, Kappa 1 Receptor (OpiateK) (AID 2283252);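 also: active means reduced radioligand binding relative to DMSO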
# Chain of guinea pig Opioid, Kappa 1 Receptor (OpiateK), OPRK1 (gene 100135587) (P41144 whole entry, looked up): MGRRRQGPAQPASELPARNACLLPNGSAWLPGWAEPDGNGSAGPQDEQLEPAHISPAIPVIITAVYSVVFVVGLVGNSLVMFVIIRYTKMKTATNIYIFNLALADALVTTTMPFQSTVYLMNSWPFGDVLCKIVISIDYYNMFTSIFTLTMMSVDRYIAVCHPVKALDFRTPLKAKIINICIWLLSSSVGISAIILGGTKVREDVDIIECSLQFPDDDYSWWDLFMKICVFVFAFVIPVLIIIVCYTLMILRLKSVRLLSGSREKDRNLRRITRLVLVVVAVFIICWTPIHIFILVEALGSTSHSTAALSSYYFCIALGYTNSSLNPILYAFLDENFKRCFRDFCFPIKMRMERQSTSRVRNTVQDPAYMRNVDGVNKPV
# How it was run: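 Radioligand binding to kappa opioid receptor in guinea pig cerebellar membranes, read by filtration and scintillation at 2 h. Compounds first tested in duplicate at 25 uM, then actives in concentration series; signal loss fitted against DMSO.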
# [8] = biological target: human Serotonin, 5-Hydroxytryptamine Receptor 6 (5HT6), HTR6 (gene 3362) (UniProt P50406); assay: NVS_GPCR_h5HT6: NovaScreen (NVS) G Protein-Coupled Receptor Assay for human Serotonin, 5-Hydroxytryptamine Receptor 6 (5HT6) (AID 2283253)
# Chain of human Serotonin, 5-Hydroxytryptamine Receptor 6 (5HT6), HTR6 (gene 3362) (P50406 whole entry, looked up): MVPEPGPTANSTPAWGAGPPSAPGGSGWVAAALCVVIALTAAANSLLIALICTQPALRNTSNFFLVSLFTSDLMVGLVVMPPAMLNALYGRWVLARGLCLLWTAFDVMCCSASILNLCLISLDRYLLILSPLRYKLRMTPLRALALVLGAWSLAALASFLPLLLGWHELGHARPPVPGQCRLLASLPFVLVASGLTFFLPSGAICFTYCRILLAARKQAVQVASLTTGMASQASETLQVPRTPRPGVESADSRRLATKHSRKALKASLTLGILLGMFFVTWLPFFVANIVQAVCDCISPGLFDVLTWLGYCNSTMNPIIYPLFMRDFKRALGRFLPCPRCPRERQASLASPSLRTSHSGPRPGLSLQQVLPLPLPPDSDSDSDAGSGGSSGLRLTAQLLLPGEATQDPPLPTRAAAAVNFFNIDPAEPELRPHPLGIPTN
# How it was run: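 Filter scintillation counting of radioligand displacement from HEK293-expressed 5HT6, 1 hour post-dose, with loss of signal relative to DMSO. Single 25 uM duplicates first, with concentration series for confirmation.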
# [9] = biological target: human Serotonin, 5-Hydroxytryptamine Receptor 7 (5HT7), HTR7 (gene 3363) (UniProt P34969); assay: NVS_GPCR_h5HT7: NovaScreen (NVS) G Protein-Coupled Receptor Assay for human Serotonin, 5-Hydroxytryptamine Receptor 7 (5HT7) (AID 2283255);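 also: hits reduce specific radioligand binding relative to DMSO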
# How it was run: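 Filter-bound radioactivity counted after 1 h, with loss of specific radioligand binding fitted against DMSO. Membrane protein came from CHO cells expressing human 5HT7. Chemicals were tested first at 25 uM in duplicate, then in concentration series if active.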
# [10] = biological target: human Adrenergic, Alpha 2A Receptor (Adra2A), ADRA2A (gene 150) (UniProt P08913); assay: NVS_GPCR_hAdra2A: NovaScreen (NVS) G Protein-Coupled Receptor Assay for human Adrenergic, Alpha 2A Receptor (Adra2A) (AID 2283257)
# How it was run: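 Displacement of a specific radioligand from HT29 membrane protein was counted by filter scintillation after 1 h. Compounds were screened in duplicate at 25 uM, and actives were retested in concentration series. Fitting was positive-direction against DMSO.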
# [11] = biological target: human Adrenergic, Beta 1 Receptor (Adrb1), ADRB1 (gene 153) (UniProt P08588); assay: NVS_GPCR_hAdrb1: NovaScreen (NVS) G Protein-Coupled Receptor Assay for human Adrenergic, Beta 1 Receptor (Adrb1) (AID 2283258)
# Chain of human Adrenergic, Beta 1 Receptor (Adrb1), ADRB1 (gene 153) (P08588 whole entry, looked up): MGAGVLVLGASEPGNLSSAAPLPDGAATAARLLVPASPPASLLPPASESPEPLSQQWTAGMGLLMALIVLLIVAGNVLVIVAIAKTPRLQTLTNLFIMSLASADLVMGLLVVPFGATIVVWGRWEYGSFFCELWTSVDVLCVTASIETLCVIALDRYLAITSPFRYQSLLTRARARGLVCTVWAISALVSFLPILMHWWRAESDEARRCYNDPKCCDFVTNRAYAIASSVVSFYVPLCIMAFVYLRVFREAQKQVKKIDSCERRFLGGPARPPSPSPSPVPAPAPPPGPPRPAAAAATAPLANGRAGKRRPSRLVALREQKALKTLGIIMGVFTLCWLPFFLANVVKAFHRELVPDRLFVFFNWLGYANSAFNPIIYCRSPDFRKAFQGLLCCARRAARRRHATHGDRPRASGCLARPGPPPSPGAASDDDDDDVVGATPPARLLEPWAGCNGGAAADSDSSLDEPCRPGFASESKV
# How it was run: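 Membranes/protein extracted from human neuroepithelioma cells, radioligand competition binding read by filtration and scintillation 2 h post-dose. Single 25 uM duplicate screen, then concentration-response follow-up; DMSO as negative control.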
# [12] = biological target: human Adrenergic, Alpha 2c Receptor (Adra2C), ADRA2C (gene 152) (UniProt P18825); assay: NVS_GPCR_hAdra2C: NovaScreen (NVS) G Protein-Coupled Receptor Assay for human Adrenergic, Alpha 2c Receptor (Adra2C) (AID 2283259)
# Chain of human Adrenergic, Alpha 2c Receptor (Adra2C), ADRA2C (gene 152) (P18825 whole entry, looked up): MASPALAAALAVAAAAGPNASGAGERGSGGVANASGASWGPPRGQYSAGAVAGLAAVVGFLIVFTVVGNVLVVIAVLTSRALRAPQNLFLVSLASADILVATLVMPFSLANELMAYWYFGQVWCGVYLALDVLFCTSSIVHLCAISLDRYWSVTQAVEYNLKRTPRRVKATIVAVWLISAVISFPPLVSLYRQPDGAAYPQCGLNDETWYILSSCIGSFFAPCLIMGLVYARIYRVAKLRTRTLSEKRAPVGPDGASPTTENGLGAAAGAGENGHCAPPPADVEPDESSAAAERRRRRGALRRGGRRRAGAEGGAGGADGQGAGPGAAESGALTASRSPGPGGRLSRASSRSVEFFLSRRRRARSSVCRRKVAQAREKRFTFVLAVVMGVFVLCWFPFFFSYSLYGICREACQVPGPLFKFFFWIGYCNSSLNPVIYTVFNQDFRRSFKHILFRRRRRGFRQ
# How it was run: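 Screened first in duplicate at 25 uM, with actives then run as concentration series. Membranes from Sf9 cells were exposed for 1 h, and displacement of radioligand was counted after filtration, using DMSO as baseline.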
# [13] = biological target: human Adrenergic, Beta 3 Receptor (Adrb3), ADRB3 (gene 155) (UniProt P13945); assay: NVS_GPCR_hAdrb3: NovaScreen (NVS) G Protein-Coupled Receptor Assay for human Adrenergic, Beta 3 Receptor (Adrb3) (AID 2283262)
# How it was run: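 A cell-free filter binding assay read by scintillation counting, with displacement of a specific radioligand measured after 1 hour. The receptor source was SK-N-MC extracts (cells pretreated with isoproterenol and 8-bromo-cAMP). Compounds were first tested at 25 uM in duplicate and then in concentration series.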
# [14] = biological target: human Dopamine Receptor D4.4 (DRD4.4), DRD4 (gene 1815) (UniProt P21917); assay: NVS_GPCR_hDRD4.4: NovaScreen (NVS) G Protein-Coupled Receptor Assay for human Dopamine Receptor D4.4 (DRD4.4) (AID 2283264)
# How it was run: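 Filter-binding assay with a tritiated or iodinated ligand, cell-free receptor prepared from CHO, 1 hour. Loss of bound radioactivity versus DMSO; single 25 uM duplicate screen, then concentration-response for actives.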
# [15] = biological target: human Dopamine Receptor D2 (DRD2), DRD2 (gene 1813) (UniProt P14416); assay: NVS_GPCR_hDRD2s: NovaScreen (NVS) G Protein-Coupled Receptor Assay for human Dopamine Receptor D2 (DRD2) (AID 2283266)
# Chain of human Dopamine Receptor D2 (DRD2), DRD2 (gene 1813) (P14416 whole entry, looked up): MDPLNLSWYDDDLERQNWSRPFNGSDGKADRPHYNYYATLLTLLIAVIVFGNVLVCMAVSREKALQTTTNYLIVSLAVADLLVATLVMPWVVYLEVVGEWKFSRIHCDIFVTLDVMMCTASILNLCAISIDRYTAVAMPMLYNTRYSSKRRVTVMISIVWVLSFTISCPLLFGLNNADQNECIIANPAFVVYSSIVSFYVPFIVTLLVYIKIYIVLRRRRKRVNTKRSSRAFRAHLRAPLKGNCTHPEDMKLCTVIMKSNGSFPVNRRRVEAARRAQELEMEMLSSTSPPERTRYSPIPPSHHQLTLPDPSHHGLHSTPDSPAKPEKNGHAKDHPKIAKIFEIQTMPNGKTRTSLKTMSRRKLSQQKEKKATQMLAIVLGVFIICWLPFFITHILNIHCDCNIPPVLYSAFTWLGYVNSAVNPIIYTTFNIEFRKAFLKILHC
# How it was run: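 Test compound (25 uM, duplicate in the primary screen; concentration series at follow-up) competed with radioligand for human DRD2 in CHO-derived membrane protein. Filter-based scintillation counting was done 1.5 hours after dosing, with loss of signal analysed against DMSO.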
# [16] = biological target: human Histamine 1 Receptor (H1), HRH1 (gene 3269) (UniProt P35367); assay: NVS_GPCR_hH1: NovaScreen (NVS) G Protein-Coupled Receptor Assay for human Histamine 1 Receptor (H1) (AID 2283268)
# How it was run: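 Filter-based scintillation detection of radioligand binding to human H1, 1 h incubation; chemicals screened in duplicate at 25 uM, then concentration-response; signal loss relative to DMSO taken as activity.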
# [17] = biological target: Muscarinic acetylcholine receptor M1 (Homo sapiens) (UniProt P11229); assay: NVS_GPCR_hM1: NovaScreen (NVS) G Protein-Coupled Receptor Assay for human Muscarinic, M1 Receptor (AID 2283270)
# Chain of Muscarinic acetylcholine receptor M1 (Homo sapiens) (P11229 whole entry, looked up): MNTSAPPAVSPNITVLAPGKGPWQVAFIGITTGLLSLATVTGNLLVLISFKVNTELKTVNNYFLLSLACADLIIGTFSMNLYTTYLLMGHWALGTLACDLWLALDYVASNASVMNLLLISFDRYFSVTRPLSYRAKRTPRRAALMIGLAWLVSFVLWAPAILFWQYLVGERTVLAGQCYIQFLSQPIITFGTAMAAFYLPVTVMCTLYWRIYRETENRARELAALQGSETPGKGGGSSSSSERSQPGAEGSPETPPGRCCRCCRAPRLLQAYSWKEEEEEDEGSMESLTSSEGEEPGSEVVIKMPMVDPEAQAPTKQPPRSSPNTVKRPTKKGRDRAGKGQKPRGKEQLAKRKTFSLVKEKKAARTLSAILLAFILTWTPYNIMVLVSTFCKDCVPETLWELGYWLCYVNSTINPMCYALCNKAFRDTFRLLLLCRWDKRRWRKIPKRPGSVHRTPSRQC
# How it was run: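 Actives from a duplicate 25 uM single-point screen were retested in concentration series. Binding measured as displacement of a radioligand from CHO-derived receptor preparation, 1 h incubation, filtration and scintillation counting, analysed as signal loss against DMSO.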
# [18] = biological target: Muscarinic acetylcholine receptor M3 (Homo sapiens) (UniProt P20309); assay: NVS_GPCR_hM3: NovaScreen (NVS) G Protein-Coupled Receptor Assay for human Muscarinic, M3 Receptor (AID 2283272)
# Chain of Muscarinic acetylcholine receptor M3 (Homo sapiens) (P20309 whole entry, looked up): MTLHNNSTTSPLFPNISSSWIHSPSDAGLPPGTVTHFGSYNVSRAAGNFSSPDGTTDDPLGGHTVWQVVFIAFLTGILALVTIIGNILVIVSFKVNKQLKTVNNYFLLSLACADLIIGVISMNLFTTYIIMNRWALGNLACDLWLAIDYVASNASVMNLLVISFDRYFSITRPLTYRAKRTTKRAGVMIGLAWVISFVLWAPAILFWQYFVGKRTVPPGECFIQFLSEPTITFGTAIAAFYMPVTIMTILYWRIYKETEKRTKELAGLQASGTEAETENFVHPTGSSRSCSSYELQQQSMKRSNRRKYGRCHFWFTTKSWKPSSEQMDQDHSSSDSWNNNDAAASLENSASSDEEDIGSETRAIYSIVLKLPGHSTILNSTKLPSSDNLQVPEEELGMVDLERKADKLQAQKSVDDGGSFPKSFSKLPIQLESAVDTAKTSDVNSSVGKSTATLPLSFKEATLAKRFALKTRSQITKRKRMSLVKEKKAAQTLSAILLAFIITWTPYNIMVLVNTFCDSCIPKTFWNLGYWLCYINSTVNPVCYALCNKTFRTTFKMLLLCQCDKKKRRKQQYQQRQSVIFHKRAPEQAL
# How it was run: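 Radioligand displacement binding on human M3 receptor in CHO-derived membranes, 1 h incubation, filter-based scintillation counting. Primary screen in duplicate at 25 uM; actives followed up in concentration series; loss of signal versus DMSO.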
# [19] = biological target: Type-1 angiotensin II receptor (Homo sapiens) (UniProt P30556); assay: NVS_GPCR_hAT1: NovaScreen (NVS) G Protein-Coupled Receptor Assay for human Angiotensin II receptor type 1 (AT1) (AID 2283263)
# How it was run: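 Hits from a 25 uM duplicate screen (threshold e.g. 30% inhibition) were run in concentration-response with 50 uM top concentration. Displacement of specific radioligand from KAN-TS membrane preparations measured after 3 h by filter scintillation, DMSO as baseline.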
# [20] = biological target: human Endothelin Receptor Type A (ETA), EDNRA (gene 1909) (UniProt P25101); assay: NVS_GPCR_hETA: NovaScreen (NVS) G Protein-Coupled Receptor Assay for human Endothelin Receptor Type A (ETA) (AID 2283265)
# Chain of human Endothelin Receptor Type A (ETA), EDNRA (gene 1909) (P25101 whole entry, looked up): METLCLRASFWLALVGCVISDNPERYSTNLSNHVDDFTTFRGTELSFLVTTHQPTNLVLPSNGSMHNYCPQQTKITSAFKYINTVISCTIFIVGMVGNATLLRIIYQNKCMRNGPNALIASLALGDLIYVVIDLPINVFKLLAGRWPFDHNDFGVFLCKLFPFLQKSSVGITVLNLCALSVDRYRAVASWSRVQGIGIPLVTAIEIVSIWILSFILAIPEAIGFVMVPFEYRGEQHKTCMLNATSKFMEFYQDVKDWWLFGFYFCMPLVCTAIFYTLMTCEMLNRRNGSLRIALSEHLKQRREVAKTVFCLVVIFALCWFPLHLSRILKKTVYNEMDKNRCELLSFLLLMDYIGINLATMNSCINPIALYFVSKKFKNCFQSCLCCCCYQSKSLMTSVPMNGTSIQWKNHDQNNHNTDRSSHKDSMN
# How it was run: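 Binding of radioligand to membrane protein extracted from SH-SY5Y cells was read by filtration and scintillation after 3 h. Compounds were screened at 25 uM in duplicate, with hits followed up in singleton concentration series to 50 uM.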
smiles,measurement,setting,value
C[C@]12C=CC3=C4CCC(=O)C=C4CC[C@H]3[C@@H]1CC[C@@H]2O,outcome,[1],inactive
same,outcome,[2],inactive
Cc1cccc(N)c1N,AC50,[3],8220 nM (active)
same,AC50,[4],4240 nM (active)
same,outcome,[5],inactive
same,AC50,[6],12100 nM (active)
CC(C)N(Cc1ccccc1)C(=O)C(C)(C)C,AC50,[7],15700 nM (active)
CCOC(=O)[C@]1(c2ccccc2)Oc2ccccc2[C@@H]1N,AC50,[8],824 nM (active)
same,AC50,[9],94.8 nM (active)
same,AC50,[10],6200 nM (active)
same,AC50,[11],1410 nM (active)
same,AC50,[12],611 nM (active)
same,AC50,[5],16800 nM (active)
same,AC50,[13],4960 nM (active)
same,AC50,[14],48.1 nM (active)
same,AC50,[15],32.3 nM (active)
same,AC50,[16],471 nM (active)
same,AC50,[6],2660 nM (active)
same,AC50,[17],6040 nM (active)
same,AC50,[18],13300 nM (active)
O=[N+]([O-])C(Br)(CO)CO,AC50,[7],25000 nM (active)
O=C(Oc1ccc(Br)cc1)N1CCN2CCC1CC2,AC50,[17],12500 nM (active)
same,AC50,[18],19400 nM (active)
O=[N+]([O-])c1ccc(Oc2ccc(Cl)cc2Cl)cc1,outcome,[8],inactive
same,outcome,[11],inactive
same,outcome,[6],inactive
CC(C)(O)c1cnn2c(-c3ccc(F)c(-c4c(F)cccc4C#N)c3)cnc2n1,AC50,[4],73.8 nM (active)
CN(C)C(=O)Nc1ccc(Cl)cc1,outcome,[5],inactive
[Cl-].[Cl-].[Hg+2],AC50,[7],13500 nM (active)
same,AC50,[8],1560 nM (active)
same,AC50,[9],928 nM (active)
same,AC50,[4],5190 nM (active)
same,AC50,[10],2230 nM (active)
same,AC50,[11],303 nM (active)
same,AC50,[12],227 nM (active)
same,AC50,[5],925 nM (active)
same,outcome,[13],inactive
same,AC50,[19],10700 nM (active)
same,AC50,[14],1760 nM (active)
same,AC50,[20],6760 nM (active)
same,AC50,[15],354 nM (active)
same,AC50,[1],19000 nM (active)
same,AC50,[6],193 nM (active)
same,AC50,[17],1470 nM (active)
same,AC50,[18],579 nM (active)
Nc1ccc(Cl)cc1N,AC50,[4],2400 nM (active)
Nc1ccc(N=Nc2ccccc2)cc1,outcome,[3],inactive
c1ccc2c(c1)-c1cccc3cccc-2c13,outcome,[5],inactive
CCC(C)c1ccc(O)cc1 (centres undefined),outcome,[20],inactive
